Compound activity deposited in PubChem by University of Kansas High Throughput Screening Laboratory.
Pf apPOL block = Pf-apPOL DNA polymerase inhibition; Recombinant Pf-apPOL, molecular beacon fluorescence, 1.5 h; inhibition, % at 10 µM; hit rate 0.25% among 210,000
mHTT-CaM PPI inh = inhibitors of human mutant huntingtin-calmodulin interaction; AlphaScreen His-mHTT/GST-CaM binding, luminescence; inhibition, % at 15 µM; hit rate 3.6% among 190,000; AID 1671202;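 note: 0% = both proteins with DMSO and 100% = one protein alone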
Starred values were filed as active, the others as inactive; . = no result given. This excerpt belongs to a sample that is enriched for hits. Cut-off read from the data, not from the text of the source: active = inhibition above about 50%; inactive = the rest.

SMILES	Pf apPOL block	mHTT-CaM PPI inh
Cc1nn(-c2ccc(F)cc2)c2nc(N3CCC(NC(=O)c4ccccc4)CC3)sc12	-5	3
O=C(Nc1ccc2c(c1)OCO2)C1CCN(c2cc(N3CCCCC3)ncn2)CC1	-4	56*
Cc1nnc(N2C(=O)C(O)=C(C(=O)c3ccco3)C2c2ccc(Cl)cc2)s1 (configuration not stated)	-2	78*
Cn1c(=O)c(C(=O)N2CCCC2)nc2ccccc21	0	3
O=C(Nc1cccc2ncccc12)C(c1ccccc1)n1cccc1 (configuration not stated)	26	78*
CCOc1ccccc1/C=C1\N=C(c2ccc(Cl)cc2Cl)OC1=O	-4	4
CC(=O)N1CCN(C(=O)CN2CCc3sccc3C2c2cccc(F)c2)CC1 (configuration not stated)	-4	7
COC(=O)c1cccc(C(=O)N2CCN(c3ccc(Cl)cc3)CC2)n1	-8	0
O=C1CN(C(=O)CCC2CCCC2)C(c2ccc(F)cc2)c2cc(F)ccc2N1 (configuration not stated)	-5	15
N=C1S/C(=C\c2ccccc2F)C(=O)N1c1ccccc1F	-5	38
Cn1nc(C(=O)NCc2ccc(F)cc2)c2c1CCN(C(=O)COc1ccc(F)cc1)C2	-9	81*
COc1ccc([C@H]2C[C@H](O)[C@@H](n3cc(-c4ccc(F)cc4)nn3)CN2CC2CCCCC2)cc1	1	69*
CN1CCC2(CC1)N=C(c1ccc(Br)cc1)CC(c1cc(Cl)ccc1O)N2 (configuration not stated)	-9	100*
Cc1cccc(CNC(=O)c2nn(C)c3c2CN(C(=O)c2cccs2)CC3)c1	-12	30
COc1cccc(-n2ccnc2N2CCN(C(=O)c3ccc(F)c(F)c3)CC2)c1	18	54*
O=C(Nc1ncccn1)c1c(O)c2cccc3c2n(c1=O)CCC3	-6	56*
Cc1nc2c(C(=O)NCc3ccccc3Cl)c[nH]n2c(=O)c1Cl	-13	13
CC(=O)Nc1ccc(S(=O)(=O)N2CCC(c3cc(-c4cccc(C)c4)n[nH]3)CC2)cc1	-2	2
Oc1ccc2ccccc2c1N=Nc1ccccc1	.	84*
O=C(NCc1ccc2c(c1)OCO2)C1CCN(Cc2nc3ccccc3[nH]2)CC1	-1	-4
CC(C)CCNC(=O)C1CCN(c2nc3ccsc3c(=O)n2-c2ccccc2)CC1	-5	40
COc1ccccc1C1CC(c2ccc(F)cc2)Nc2nc(N)nn21 (configuration not stated)	-3	62*
CC(=O)N1CC(C(=O)N2CCOCC2)C(c2ccccc2)C1 (configuration not stated)	-2	-5
Fc1ccc(CN2CCc3nc(N4CCN(c5ccc(F)cc5)CC4)ncc3C2)cc1	-6	0
Cc1cc(C)nc(SCCCCSc2nc(C)cc(C)n2)n1	-6	-7
SMILES	Pf apPOL block	mHTT-CaM PPI inh
COc1cc(Br)cc2c1OC(c1ccc3c(c1)OCO3)C([N+](=O)[O-])=C2 (configuration not stated)	-3	68*
Cc1ccccc1N=C1Nc2ccccc2N[C@]12C[C@H]1CCCC(=O)N3CC[C@@H](C2)[C@@H]13	-1	15
Cc1oc2cc(OCC(=O)O)ccc2c(=O)c1-c1ccccc1	-6	-2
COc1ccc(-c2csc3c(=O)n(Cc4ccccc4)cnc23)cc1	-2	-10
Brc1ccc2c(c1)C1CC(c3ccco3)=NN1C(c1cccs1)O2 (configuration not stated)	1	89*
O=C(NCc1ccccc1Cl)c1ccc2c(c1)NC(=O)C1CCCCN21 (configuration not stated)	-2	1
CCC(=O)Nc1cccc(-c2noc(C3CCCN(C(=O)c4ccc(C#N)cc4)C3)n2)c1 (configuration not stated)	-1	4
COc1ccc(-c2n[nH]c3c2C(c2ccc(OC)cc2)N(c2ccccc2)C3=O)cc1 (configuration not stated)	-2	43
Cc1oc2ccn(Cc3ccc(F)cc3)c(=O)c2c1C(=O)N1CCN(C(C)C)CC1	-4	-5
N#Cc1ccc(C(=O)Nc2ccc3oc(-c4cccnc4)nc3c2)c(F)c1	-3	6
O=C(Nc1ccccc1F)C(NS(=O)(=O)c1cccs1)c1ccccc1 (configuration not stated)	-5	3
COc1ccc(S(=O)(=O)Nc2ccc(S(=O)(=O)Nc3cc(C)ccc3C)cc2)cc1OC	5	3
COc1ccc(OC)c(/C=C2/SC(N3CCCCC3)=NC2=O)c1	-4	-7
Cc1cc(C2CCCN2C(=O)Cc2cccs2)no1 (configuration not stated)	0	0
Cc1cc(C(=O)N2CCC3(CC2)OCCO3)c2ccccc2n1	-8	-6
COc1ccc(S(=O)(=O)n2cc([N+](=O)[O-])cn2)cc1OC	-8	100*
CC(C)n1nccc1-c1nnc(NC(=O)C(C)(C)Oc2ccc(Cl)cc2)o1	-227	66*
COc1ccc(NC(=O)Nc2ccc(N3CCCC3=O)c(C)c2)cc1	-1	-6
